# Results from paper PMC5540273 (PLoS ONE, 2017).
# Key:
# Conditions in all cases: concentration: 1 μM, replicates: in singlicate; n = 1
# CAMK1 = test system: CAMK1
# CAMK2A = test system: CAMK2A
# CAMK2B = test system: CAMK2B
# CAMK2D = test system: CAMK2D
# CAMK2G = test system: CAMK2G
# CAMK4 = test system: CAMK4
# CAMKK1 = test system: CAMKK1
# CAMKK2 = test system: CAMKK2
# CASK = test system: CASK
# CDC2L1 = test system: T1, CDC2L1
# T1 construct: gene CDK11B
# 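Note: KINOMEscan kinase panel screen.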
SMILES,%Inh (CAMK1) [%],%Inh (CAMK2A) [%],%Inh (CAMK2B) [%],%Inh (CAMK2D) [%],%Inh (CAMK2G) [%],%Inh (CAMK4) [%],%Inh (CAMKK1) [%],%Inh (CAMKK2) [%],%Inh (CASK) [%],%Inh (CDC2L1) [%]
O=C(Nc1ccccc1F)NC1CCN(c2ccnc(Nc3ccc(F)cc3)n2)CC1 [GSK1379800],0,0,0,3,15,0,0,3,0,0
Cc1ccc(C)c(NC(=O)NC2CCN(c3ccnc(Nc4ccc(F)cc4)n3)C2)c1 (stereo not shown) [GSK1379720],2,0,0,19,4,0,0,0,9,0
O=C(Nc1n[nH]c2nc(-c3ccc(O)cc3)ccc12)C1CC1 [SB-710363],0,19,19,5,0,0,8,17,31,0
COc1cccc(-c2ccc3c(NC(=O)C4CC4)n[nH]c3n2)c1 [SB-710903],0,100,100,8,9,0,6,7,23,0
Cc1ccc(S(=O)(=O)Nc2ccc(Nc3nccc(Nc4cccc5[nH]ncc45)n3)cc2)cc1 [GSK581271],24,0,0,4,8,0,0,9,45,0
Clc1ccc(-c2nn3ncccc3c2-c2ccnc(Nc3ccc4c(c3)OCCO4)n2)cc1 [GW829116],0,0,0,0,0,3,0,0,15,0
Cn1cc(-c2ccc3c(c2)CCN3C(=O)Cc2cccc(Cl)c2)c2c(N)ncnc21 [GSK2606590],26,0,0,18,25,0,19,12,7,0
CN1CCN(Cc2cccc(-c3ccc4c(Nc5ccc(Oc6ccccc6)cc5)ccnc4c3)c2)CC1 [GW578342],27,1,0,5,10,0,0,0,1,0
Nc1ncc(-c2cccnc2)c2scc(-c3ccc4c(c3)CCN4C(=O)Cc3ccccc3)c12 [GSK683281],22,0,0,19,37,1,34,26,26,0
CCS(=O)(=O)c1ccc(OC)c(Nc2nccc(-c3c(-c4cccc(NC(=O)c5c(F)cccc5F)c4)nn4ncccc34)n2)c1 [GSK326180],9,0,0,15,27,0,0,20,16,0
CCc1ccc(-c2ccc3c(c2)-c2c(cnn2C)S(=O)(=O)N3C)cc1,2,0,4,0,13,0,13,12,3,0
Cl.Cl.NCC(NCc1ccc(-c2ccnc3[nH]ccc23)s1)c1ccccc1 (stereo not shown) [GSK1321565],10,0,0,13,19,0,0,9,0,0
COc1cc(Nc2nccc(N3CCC(NC(=O)Nc4cccc(C(C)=O)c4)C3)n2)cc(OC)c1OC (stereo not shown) [GSK1379753],42,0,0,0,0,0,0,4,0,0
CN(c1ccc(NC(=O)Nc2cc(C(F)(F)F)ccc2F)cc1)c1ccnc(Nc2ccc(S(N)(=O)=O)cc2)n1 [GW809893],48,0,4,1,9,0,16,15,35,88
Cl.c1ccc(-c2ccc3c(Nc4ccc5[nH]ccc5c4)ccnc3c2)nc1 [GW440138],0,0,0,7,18,0,3,12,0,0
Cc1ccc(C(=O)N2CC[C@@H](O)C2)cc1-n1c(C)cc(OCc2ccc(F)cc2F)c(Br)c1=O,0,0,0,0,0,0,0,0,0,0
